{
  "source": "paper PMC11062922",
  "about": "(Nature Chemical Biology, 2023)",
  "set-up_in_all_cases": "species or system human, MV4-11 + K-562 + COLO205 + SK-N-BE2 + OVCAR-8",
  "key": {"CDKL5": {"system": "CDKL5", "conditions": "read-out: apparent Kd; compound concentrations: 100 nM and 1000 nM (sheet 'Samples'), CATDS: 0.49229073825052599; n = 1"}, "TESK1": {"system": "TESK1", "conditions": "read-out: apparent Kd; compound concentrations: 100 nM and 1000 nM (sheet 'Samples'), CATDS: 0.50795455679108803; n = 1"}, "CIT": {"system": "CIT", "conditions": "read-out: apparent Kd; compound concentrations: 100 nM and 1000 nM (sheet 'Samples'), CATDS: 0.16560503181349201; n = 1"}, "CSNK1A1": {"system": "CSNK1A1", "conditions": "read-out: apparent Kd; compound concentrations: 100 nM and 1000 nM (sheet 'Samples'), CATDS: 0.105298123149642; n = 1"}, "CSNK1D": {"system": "CSNK1D", "conditions": "read-out: apparent Kd, compound concentrations: 100 nM and 1000 nM (sheet 'Samples'), n = 1"}, "CSNK1E": {"system": "CSNK1E", "conditions": "read-out: apparent Kd, compound concentrations: 100 nM and 1000 nM (sheet 'Samples'), n = 1"}, "MAPK14": {"system": "MAPK14", "conditions": "read-out: apparent Kd, compound concentrations: 100 nM and 1000 nM (sheet 'Samples'), n = 1"}, "MAPKAPK2": {"system": "MAPKAPK2", "conditions": "read-out: apparent Kd, n = 1"}, "PKN3": {"system": "PKN3", "conditions": "read-out: apparent Kd; compound concentrations: 100 nM and 1000 nM (sheet 'Samples'), CATDS: 0.10775551436498899; n = 1"}, "CDK7": {"system": "CDK7", "conditions": "read-out: apparent Kd; compound concentrations:100 nM and 1000 nM (sheet 'Samples'); n = 1"}, "ERCC2": {"system": "ERCC2", "conditions": "read-out: apparent Kd; compound concentrations:100 nM and 1000 nM (sheet 'Samples'); n = 1"}, "MAPK10": {"system": "MAPK10", "conditions": "read-out: apparent Kd, n = 1"}, "MAPK9": {"system": "MAPK9", "conditions": "read-out: apparent Kd, n = 1"}, "NLK": {"system": "NLK", "conditions": "read-out: apparent Kd; compound concentrations:100 nM and 1000 nM (sheet 'Samples'); n = 1"}, "PIP4K2C": {"system": "PIP4K2C", "conditions": "read-out: apparent Kd, n = 1"}, "PRKAA2": {"system": "PRKAA2", "conditions": "read-out: apparent Kd; compound concentrations:100 nM and 1000 nM (sheet 'Samples'); n = 1"}, "TNK2": {"system": "TNK2", "conditions": "read-out: apparent Kd; compound concentrations:100 nM and 1000 nM (sheet 'Samples'); n = 1"}, "CDK6": {"system": "CDK6", "conditions": "read-out: apparent Kd; compound concentrations: 100 nM and 1000 nM (sheet 'Samples'), CATDS: 0.35534490355550902; n = 1"}, "EGFR": {"system": "EGFR", "conditions": "read-out: apparent Kd; compound concentrations: 100 nM and 1000 nM (sheet 'Samples'), CATDS: 0.84328926118449798; n = 1"}, "CLK1": {"system": "CLK1", "conditions": "read-out: apparent Kd; compound concentrations: 100 nM and 1000 nM (sheet 'Samples'), CATDS: 7.5926373911313003E-2; n = 1"}, "CLK4": {"system": "CLK4", "conditions": "read-out: apparent Kd; compound concentrations: 100 nM and 1000 nM (sheet 'Samples'), CATDS: 5.3158030493379999E-2; n = 1"}, "CSNK1G1": {"system": "CSNK1G1", "conditions": "read-out: apparent Kd; compound concentrations: 100 nM and 1000 nM (sheet 'Samples'), CATDS: 3.9062620233065198E-2; n = 1"}, "CSNK2A1;CSNK2A3": {"system": "CSNK2A1;CSNK2A3", "conditions": "read-out: apparent Kd; compound concentrations: 100 nM and 1000 nM (sheet 'Samples'), CATDS: 3.8692946827206802E-2; n = 1"}, "DYRK1A": {"system": "DYRK1A", "conditions": "read-out: apparent Kd; compound concentrations: 100 nM and 1000 nM (sheet 'Samples'), CATDS: 3.9869758928983597E-2; n = 1"}, "EIF2AK1": {"system": "EIF2AK1", "conditions": "read-out: apparent Kd; compound concentrations: 100 nM and 1000 nM (sheet 'Samples'), CATDS: 5.2303665150266299E-2; n = 1"}, "GAK": {"system": "GAK", "conditions": "read-out: apparent Kd; compound concentrations: 100 nM and 1000 nM (sheet 'Samples'), CATDS: 7.9054270069147406E-2; n = 1"}, "MAPK8": {"system": "MAPK8", "conditions": "read-out: apparent Kd; compound concentrations: 100 nM and 1000 nM (sheet 'Samples'), CATDS: 0.19867179384424899; n = 1"}, "NUAK1": {"system": "NUAK1", "conditions": "read-out: apparent Kd; compound concentrations: 100 nM and 1000 nM (sheet 'Samples'), CATDS: 4.4301419887818799E-2; n = 1"}, "PTK2B": {"system": "PTK2B", "conditions": "read-out: apparent Kd; compound concentrations: 100 nM and 1000 nM (sheet 'Samples'), CATDS: 4.7862573300624302E-2; n = 1"}, "PTK2": {"system": "PTK2", "conditions": "read-out: apparent Kd; compound concentrations: 100 nM and 1000 nM (sheet 'Samples'), CATDS: 4.8653444665563698E-2; n = 1"}, "RPS6KA1": {"system": "RPS6KA1", "conditions": "read-out: apparent Kd; compound concentrations: 100 nM and 1000 nM (sheet 'Samples'), CATDS: 4.3998663303794899E-2; n = 1"}, "TNK1": {"system": "TNK1", "conditions": "read-out: apparent Kd; compound concentrations: 100 nM and 1000 nM (sheet 'Samples'), CATDS: 9.9368831187406595E-2; n = 1"}, "TTK": {"system": "TTK", "conditions": "read-out: apparent Kd; compound concentrations: 100 nM and 1000 nM (sheet 'Samples'), CATDS: 7.5031677714786096E-2; n = 1"}, "[1]": {"conditions": "compound concentrations:100 nM and 1000 nM (sheet 'Samples')"}},
  "note": "Where two headings read alike, the source gives them in different places.",
  "data": [
    {"smiles": "CCn1c(-c2c(N)noc2C)nc2cnccc21", "note": "[SB-737856]", "values": [
      {"measurement": "potency estimated from few doses", "setting": "CDKL5", "value": 1930, "unit": "nM"},
      {"measurement": "potency estimated from few doses", "setting": "TESK1", "value": 1820, "unit": "nM"}
    ]},
    {"smiles": "Cc1ccn2nc(-c3ccc(F)cc3)c(-c3ccncc3)c2c1.Cl", "note": "[GW457859A]", "values": [
      {"measurement": "potency estimated from few doses", "setting": "CIT", "value": 653, "unit": "nM"},
      {"measurement": "potency estimated from few doses", "setting": "CSNK1A1", "value": 2070, "unit": "nM"},
      {"measurement": "potency estimated from few doses", "setting": "CSNK1D; CATDS: 0.38029539442901", "value": 165, "unit": "nM"},
      {"measurement": "potency estimated from few doses", "setting": "CSNK1E; CATDS: 0.17601881181755799", "value": 578, "unit": "nM"},
      {"measurement": "potency estimated from few doses", "setting": "MAPK14; CATDS: 0.12679025336255401", "value": 1200, "unit": "nM"},
      {"measurement": "potency estimated from few doses", "setting": "MAPKAPK2; compound concentrations: 100 nM and 1000 nM (sheet 'Samples'), CATDS: 0.125209165131694", "value": 1240, "unit": "nM"},
      {"measurement": "potency estimated from few doses", "setting": "PKN3", "value": 1920, "unit": "nM"}
    ]},
    {"smiles": "Cl.Cn1c(=O)c(Oc2ccccc2)cc2cnc(NC3CCOCC3)nc21", "note": "[RO3304757-001]", "values": [
      {"measurement": "potency estimated from few doses", "setting": "CDK7", "value": 1310, "unit": "nM"},
      {"measurement": "potency estimated from few doses", "setting": "ERCC2", "value": 1500, "unit": "nM"},
      {"measurement": "potency estimated from few doses", "setting": "MAPK10; [1]", "value": 984, "unit": "nM"},
      {"measurement": "potency estimated from few doses", "setting": "MAPK14; CATDS: 0.27428845343206798", "value": 68.9, "unit": "nM"},
      {"measurement": "potency estimated from few doses", "setting": "MAPK9; [1]", "value": 349, "unit": "nM"},
      {"measurement": "potency estimated from few doses", "setting": "MAPKAPK2; [1]", "value": 64.7, "unit": "nM"},
      {"measurement": "potency estimated from few doses", "setting": "NLK", "value": 148, "unit": "nM"},
      {"measurement": "potency estimated from few doses", "setting": "PIP4K2C; [1]", "value": 896, "unit": "nM"},
      {"measurement": "potency estimated from few doses", "setting": "PRKAA2", "value": 1770, "unit": "nM"},
      {"measurement": "potency estimated from few doses", "setting": "TNK2", "value": 1160, "unit": "nM"}
    ]},
    {"smiles": "CNC(=O)c1cccc(C#Cc2cncnc2Nc2ccc(OCc3cccc(F)c3)c(Cl)c2)c1", "note": "[GW772405X]", "values": [
      {"measurement": "potency estimated from few doses", "setting": "CDK6", "value": 1780, "unit": "nM"},
      {"measurement": "potency estimated from few doses", "setting": "EGFR", "value": 182, "unit": "nM"}
    ]},
    {"smiles": "CCCN1CCC=C(c2ccc(Nc3nc(Nc4ccccc4C(N)=O)c4cc[nH]c4n3)c(C)c2)C1", "note": "[GSK994854A]", "values": [
      {"measurement": "potency estimated from few doses", "setting": "CLK1", "value": 392, "unit": "nM"},
      {"measurement": "potency estimated from few doses", "setting": "CLK4", "value": 801, "unit": "nM"},
      {"measurement": "potency estimated from few doses", "setting": "CSNK1D; CATDS: 3.8251361436103803E-2", "value": 2010, "unit": "nM"},
      {"measurement": "potency estimated from few doses", "setting": "CSNK1E; CATDS: 3.6903644151272202E-2", "value": 2300, "unit": "nM"},
      {"measurement": "potency estimated from few doses", "setting": "CSNK1G1", "value": 1870, "unit": "nM"},
      {"measurement": "potency estimated from few doses", "setting": "CSNK2A1;CSNK2A3", "value": 1930, "unit": "nM"},
      {"measurement": "potency estimated from few doses", "setting": "DYRK1A", "value": 1740, "unit": "nM"},
      {"measurement": "potency estimated from few doses", "setting": "EIF2AK1", "value": 831, "unit": "nM"},
      {"measurement": "potency estimated from few doses", "setting": "GAK", "value": 365, "unit": "nM"},
      {"measurement": "potency estimated from few doses", "setting": "MAPK10; compound concentrations: 100 nM and 1000 nM (sheet 'Samples'), CATDS: 6.4300767582532795E-2", "value": 535, "unit": "nM"},
      {"measurement": "potency estimated from few doses", "setting": "MAPK8", "value": 94, "unit": "nM"},
      {"measurement": "potency estimated from few doses", "setting": "MAPK9; compound concentrations: 100 nM and 1000 nM (sheet 'Samples'), CATDS: 7.8815653035512301E-2", "value": 367, "unit": "nM"},
      {"measurement": "potency estimated from few doses", "setting": "NUAK1", "value": 1270, "unit": "nM"},
      {"measurement": "potency estimated from few doses", "setting": "PIP4K2C; compound concentrations: 100 nM and 1000 nM (sheet 'Samples'), CATDS: 4.1544409686620098E-2", "value": 1530, "unit": "nM"},
      {"measurement": "potency estimated from few doses", "setting": "PTK2B", "value": 1030, "unit": "nM"},
      {"measurement": "potency estimated from few doses", "setting": "PTK2", "value": 989, "unit": "nM"},
      {"measurement": "potency estimated from few doses", "setting": "RPS6KA1", "value": 1290, "unit": "nM"},
      {"measurement": "potency estimated from few doses", "setting": "TNK1", "value": 250, "unit": "nM"},
      {"measurement": "potency estimated from few doses", "setting": "TTK", "value": 400, "unit": "nM"}
    ]}
  ]
}
